In PubChem BioAssay (Tox21):
Where “and” joins values, the source holds several entries; their conditions need not be identical. Equal entries are not always repeated. Calls of active or inactive are those of the source. Calls follow the shape of the dose curve; as a rule, active = well fitted curve in the direction sought with a large enough effect in the repeat runs; inconclusive = weak or mixed curves; inactive = flat fitted curve, though single readings scatter.

Experiment: qHTS assay to test for compound auto fluorescence at 460 nm (blue) in HEK293 cells (AID 720678)
Conditions: blue autofluorescence 405/460 nm; series mostly up to 91.3 µM
In short: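 Intrinsic compound fluorescence is recorded in live HEK293 cultures after overnight incubation at 37C, 5% CO2, using excitation 405 nm and emission 460 nm. Values are referenced to triamterene.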
% is scaled to controls: 0 for no effect and ±100 for the full control effect.

SMILES | outcome | fluorescence, % of triamterene
c1cc(-c2ccncc2)ccn1 | inactive | 
CCCCNS(=O)(=O)c1ccccc1 | inactive | 
CC(=O)Oc1ccccc1C(=O)Nc1ncc([N+](=O)[O-])s1 | inactive | 
C#C[C@]1(O)CC[C@H]2[C@@H]3CCc4cc(OC)ccc4[C@H]3CC[C@@]21C | inactive | 
c1ccc2c(c1)c1cccc3ccc4cccc2c4c31 | inactive | 
O=C(OCc1ccccc1)c1ccccc1O | inactive | 
Cc1cccc([N+](=O)[O-])c1C | inactive | 
Nc1ncn([C@@H]2O[C@H](CO)[C@@H](O)[C@H]2O)c(=O)n1 | inactive | 
CC(=O)C1(C)CC2=C(CCCC2(C)C)CC1C (centres undefined) | inactive | 
Cc1[nH]c(=O)c(C#N)cc1-c1ccncc1 | inactive | 
CC(C)=CCC/C(C)=C\CO | inactive | 
COC(=O)CCC(=O)OC | inactive | 
CCC(C)CO (centres undefined) | inactive | 
Cc1cccc(C(=O)O)c1 | inactive | 
C[C@]12CC[C@H]3[C@@H](CCC4=CC(=O)CC[C@@]43C)[C@@H]1CC[C@@H]2C(=O)CO | inactive | 
O=C1c2cccc(O)c2C(=O)c2c(O)cccc21 | inactive | 
O=C(c1ccc(OCCN2CCCCC2)cc1)c1c(-c2ccc(O)cc2)sc2cc(O)ccc12 | inactive | 
CNCCCC12CCC(c3ccccc31)c1ccccc12 | inactive | 
CCOCCOCCO | inactive | 
Cc1c(OCC(F)(F)F)ccnc1CS(=O)c1nc2ccccc2[nH]1 (centres undefined) | inactive | 

SMILES | outcome | fluorescence, % of triamterene
C[Si](C)(C)O[Si](C)(C)C | inactive | 
C#C[C@]1(O)CC[C@H]2[C@@H]3CCC4=Cc5oncc5C[C@]4(C)[C@H]3CC[C@@]21C | inactive | 
OC(CCl)CCl | inactive | 
CC(=O)CC/C=C(\C)CCC=C(C)C | inactive | 
CC(=O)c1ccccn1 | inactive | 
C[C@]12CCC(=O)C=C1CC[C@@H]1[C@@H]2C(=O)C[C@@]2(C)[C@H]1CC[C@]2(O)C(=O)CO | inactive | 
CC(C)OB(OC(C)C)OC(C)C | inactive | 
CC(C)CC(C)(O)C#CC(C)(O)CC(C)C (centres undefined) | inactive | 
C=CC(C)(CCC=C(C)C)OC(C)=O (centres undefined) | inactive | 
c1ccc2c(c1)Oc1ccccc1S2 | inactive | 
CC(C)OC=O | inactive | 
O=C=Nc1ccc(Cc2ccc(N=C=O)cc2)cc1 | inactive | 
OCCO | inactive | 
CC1=CCC(C(C)(C)O)CC1 (centres undefined) | inactive | 
C=C(C)C(=O)OCCOC(=O)C(=C)C | inactive | 
Brc1cc(Oc2cc(Br)c(Br)c(Br)c2Br)c(Br)c(Br)c1Br | inactive | 
NNc1ccc(C(=O)O)cc1 | inactive | 
CN(C)c1nc(N(C)C)nc(N(C)C)n1 |  | 0.0425% [at 18.6 µM] (inactive) and 0.0657% [at 3.72 µM] (inactive)
CCCCCCCCCCCO | inactive | 
